Laboratory results taken from PubChem BioAssay (NCI).
Compounds without any hit were thinned out: in the full panel of roughly 83,000, 20% have a hit.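 48-hour exposure, single concentration, 96-well plates; percent growth endpoint where 0 means no net growth. Active: below 10.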 Values without a mark were called inactive. Calls of active or inactive are those of the source.

What was measured:
Experiment in all cases: NCI-60 one-dose screen, 48 h (100 = growth as untreated, 0 = no growth, -100 = all killed)
Settings in all cases: 10 µM unless noted
RPMI-8226 leukemia = test system: RPMI-8226 leukemia
OVCAR-8 ovarian = test system: OVCAR-8 ovarian
OVCAR-4 ovarian = test system: OVCAR-4 ovarian
SK-OV-3 ovarian = test system: SK-OV-3 ovarian
IGROV1 ovarian = test system: IGROV1 ovarian
OVCAR-3 ovarian = test system: OVCAR-3 ovarian
HS 578T breast = test system: HS 578T breast
NCI/ADR-RES ovarian = test system: NCI/ADR-RES ovarian
T-47D breast = test system: T-47D breast
BT-549 breast = test system: BT-549 breast
MDA-MB-435 melanoma = test system: MDA-MB-435 melanoma
SW-620 colon = test system: SW-620 colon
MCF7 breast = test system: MCF7 breast
HCT-116 colon = test system: HCT-116 colon
HCC-2998 colon = test system: HCC-2998 colon
KM12 colon = test system: KM12 colon
OVCAR-5 ovarian = test system: OVCAR-5 ovarian

| Compound | growth (RPMI-8226 leukemia) | growth (OVCAR-8 ovarian) | growth (OVCAR-4 ovarian) | growth (SK-OV-3 ovarian) | growth (IGROV1 ovarian) | growth (OVCAR-3 ovarian) | growth (HS 578T breast) | growth (NCI/ADR-RES ovarian) [%] | growth (T-47D breast) | growth (BT-549 breast) | growth (MDA-MB-435 melanoma) | growth (SW-620 colon) | growth (MCF7 breast) | growth (HCT-116 colon) | growth (HCC-2998 colon) | growth (KM12 colon) | growth (OVCAR-5 ovarian) |
| --- | --- | --- | --- | --- | --- | --- | --- | --- | --- | --- | --- | --- | --- | --- | --- | --- | --- |
| Cc1[nH]n(-c2ccccc2)c2nc3nncc3c(-c3ccc(Cl)cc3)c12 | 80.6% | 89.8% | 107% | 105% | 124% | 121% | 110% | 93.6 | 93.6% | 111% | 98.1% | 93.3% | 93.9% | 93.9% | 109% | 97% |  |
| C=C1CCC2C3(C)COC(c4ccc(OC)cc4Br)OC3CCC2(C)C1/C=C/C1=CCOC1=O (stereo not given) | 7.47% (active) | 79.3% | 67.9% | 97.5% | 79.8% | 80.8% | 94.7% | 68.6 | 41.3% | 73.8% | 93.7% | 84% | 60.7% | 53.9% | 57.9% | 83.4% |  |
| Cn1cc(-c2nc(-c3c[nH]c4ccccc34)cs2)c2cccnc21 |  | 37.9% | 45.5% | 38.7% | 44.5% | 7.04% (active) | 38.6% | 20.4 | 0.223% (active) | 7.05% (active) | 1.86% (active) | 32% | 14.7% | 26.3% | 54.7% | 27.4% | 54.4% |
| CC(=O)/C(=C/c1cccc(Cl)c1)C(=O)c1ccccc1 | 16.8% | 85.2% | 89.6% | 96.3% | 83% | 96.1% | 94.7% | 75.8 | 63.6% | 72.6% | 72.7% | 71.3% | 34% | 41.7% | 99.9% | 54.8% |  |
| Oc1cccc(Nc2nccc(-c3ccc4ccccc4c3)n2)c1 | 9.15% (active) | 29.4% | 86.5% | 27.2% | 41.7% | 14.7% | 13% | 19.9 | 47.6% | 41.3% | -1.27% (active) | 31.3% | 25.3% | 20.6% | 52.2% | 28.2% |  |
| CN1CCN(c2ccc3nc(-c4ccc5nc(-c6ccc(OCCC(C)(C)C)cc6)[nH]c5c4)[nH]c3c2)CC1 | -50.1% (active) | -48.9% (active) | 81.2% | 88.8% |  | -83.6% (active) | 52.1% | 88 | 73.4% | 72.4% | -37.8% (active) | -82.6% (active) | -61.3% (active) | -95% (active) | -64.6% (active) | -60.6% (active) | -2.35% (active) |
| CN[C@@]12CC3(C=CC(=O)C=C3)O[C@]1(Cc1ccc(OC)cc1)N(C)C(=O)N2 |  | 6.34% (active) | 60.9% | 108% | 55.3% | 17.3% | 106% | 61.7 | 47.8% | 44.3% | 31.4% | 24.6% | 16.4% | 4.01% (active) | 100% | 98.2% | 33.1% |
| Cn1cc(-c2ccc(-c3cn(C)c4ncccc34)[nH]2)c2cccnc21 |  | 23.3% | -44.4% (active) | 106% | 73.8% | -36.9% (active) | 45.7% | 76 | -29.1% (active) | -12% (active) | 86.6% | 24% | 75.2% | 67.3% | 33.3% | 14.6% | -6.91% (active) |
| CS(=O)(=O)c1c(Nc2ccccc2)n[nH]c1N | 97.8% | 105% | 117% | 103% |  | 121% | 118% | 104 | 104% | 89.1% | 107% | 112% | 101% | 103% |  | 118% | 102% |
| CSc1nc(NCCCNc2ccnc3cc(Cl)ccc23)cc(-c2ccccc2)n1 | 7.4% (active) | 81.7% | 66.6% | 82.3% | 67% | 72.3% |  | 67.5 | 66.3% | 86.9% | 55.4% | 72% | 6.05% (active) | 43.1% | -59.6% (active) | 68.3% |  |
| CSc1nc(NCCO)c(C#N)c(-c2cccc(N)c2)n1 | 99.7% | 98.8% | 96.4% | 93% | 92% | 113% | 96.5% | 99.8 | 87.8% | 98% | 105% | 103% | 94.7% | 98.9% | 109% | 99.4% |  |
| O=C(COCc1c(-c2ccccc2)no[n+]1[O-])Nc1ccc(C(=O)/C=C/c2ccc3c(c2)OCO3)cc1 | 74.2% | 87.5% | 114% | 112% | 95.2% | 113% | 101% | 106 | 94.1% | 96% | 95.3% | 105% | 92.2% | 73.1% | 102% | 104% |  |
| CC[n+]1ccc2c(c1)C(=O)c1nccc3c1c-2nc1ccccc13 |  | -11.9% (active) | -67.7% (active) | -9.56% (active) | 17.1% | -14.6% (active) | -21.8% (active) | 75.1 | 8.59% (active) | -82.7% (active) | 4.27% (active) | 5.32% (active) | -6.21% (active) | -27.8% (active) | -21% (active) | 8.87% (active) | 87.7% |
| COc1ccc(C2Nc3ccccc3-n3cccc32)cc1 (stereo not given) | 89.4% | 96.6% | 93.6% | 99.9% | 71.3% | 96.1% | 93.2% | 89.9 | 84.2% | 97.1% | 103% | 100% | 95.7% | 94% | 103% | 98.7% |  |
| COC(=O)[C@H](C(C)C)n1c(=O)c2cc(OC)c(OC)cc2c2cnc3[nH]ccc3c21 | 55% | 65.1% | 85% | 26.5% | 3.08% (active) | 48.8% | 12.6% | 56.4 | 14.8% | 21.2% | 75.1% | 61.8% | 26.2% | 41.4% | 62% | 18.4% |  |
| O=C(/C=C/c1cc2ccccc2[nH]c1=O)/C=C/c1cc2ccccc2[nH]c1=O | -16.8% (active) | 4.07% (active) | 38.3% | 8.82% (active) |  | -58% (active) | 19.9% | 57.2 | 15.2% | -45.5% (active) | -41.6% (active) | -39.5% (active) | -42.3% (active) | -71.1% (active) | -88.9% (active) | -83.7% (active) | 15.6% |
| COc1ccc(-c2cn3c(-c4ccc(OC)cc4)cnc3c(Oc3ccc4c(C)cc(=O)oc4c3)n2)cc1 | 63.7% | 26.3% | -18.6% (active) | 90.6% | 70.6% | 46.6% | 57.6% | 29.9 | 45.3% | 29.2% | 37.2% | 39% | 44.2% | 33.9% | 77.1% | 43% |  |
| CCN(CC)CC(C)(C)C(=O)/C=C/c1ccccc1 | 39.4% | 76.6% | 63.3% | 74.8% | 74.1% | 37.7% | 75.5% | 46.8 |  | 46% | 40% | 35.4% | 5.47% (active) | 12.8% | 79.3% | 53.9% |  |
